Screens as filed in PubChem BioAssay.
This is a sample that favours compounds with a hit; in the whole collection about 6.1% have one here.
DRD3 agonist: qHTS of D3 Dopamine Receptor Agonist: qHTS | D(3) dopamine receptor (Homo sapiens), P35462 | D3R DiscoveRx beta-arrestin cells, luminescence, 90 min | max activation, % | 0.58% of 410,000 active; in the data active = max activation above about 30%; also: 0% is about no effect
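Cells at 1500/well, incubated overnight, then treated with pinned compounds (dopamine as control) for 90 min at 37 degrees C. DiscoveRx reagent added for 30 - 60 minutes at room temperature; luminescence read.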
D1 agonist: Allosteric Agonists of the Human D1 Dopamine Receptor: qHTS. D(1A) dopamine receptor (Homo sapiens), P21728. HEK293 T-REx D1 cells, calcium flux, agonist mode. activation, % at 2 µM. 1% of 360,000 active. AID 504660, 2011; in the data active = activation above about 30%; also: 0% is about no effect
Target sequence (P21728 whole entry, looked up): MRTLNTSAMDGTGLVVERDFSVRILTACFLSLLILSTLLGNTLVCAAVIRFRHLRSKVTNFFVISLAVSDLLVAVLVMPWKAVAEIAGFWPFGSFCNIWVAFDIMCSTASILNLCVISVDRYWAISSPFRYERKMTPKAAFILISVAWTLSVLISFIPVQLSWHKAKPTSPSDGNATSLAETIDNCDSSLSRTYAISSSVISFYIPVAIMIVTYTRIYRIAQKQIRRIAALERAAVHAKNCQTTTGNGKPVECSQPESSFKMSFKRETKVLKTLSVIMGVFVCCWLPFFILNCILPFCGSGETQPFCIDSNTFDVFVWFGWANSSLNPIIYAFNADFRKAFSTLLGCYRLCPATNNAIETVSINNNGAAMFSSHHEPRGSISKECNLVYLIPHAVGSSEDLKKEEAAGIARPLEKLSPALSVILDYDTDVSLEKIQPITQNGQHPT
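Tetracycline-induced HEK293 TREx D1 cells, force-coupled to calcium signalling, were dye-loaded with a no-wash calcium kit. Compound was pin-added after a 10 s baseline. Fluorescence was read kinetically at 1 cycle/s for 180 s, with calcium rises flagged as agonism.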
D1 potentiator: Potentiators of Human D1 Dopamine Receptor: qHTS | potentiation, % at 10 µM | HEK293 TREx D1 cells, calcium flux, dopamine EC20 potentiation | AID 504651, 2011 | D(1A) dopamine receptor (Homo sapiens), P21728 | 0.036% of 360,000 active; in the data active = potentiation above about 30%; also: 0% is about no effect
ERG-DNA inh: qHTS for Small Molecule Inhibitors of the ERG Ets/DNA interaction. Transcriptional regulator ERG (Homo sapiens), P11308. fluorescence polarization, His-ERG Ets domain / labelled DNA. Potency, µM (series often up to 76.9 µM), for inactives: at the top dose FP activity, negative = inhibition, hits mostly inhibitors. 0.028% of 370,000 active; active = well fitted inhibition curve with a large enough effect in the polarisation, with a control signal flat; inconclusive = small, poorly fitted or top-dose-only effect, or effect the other way, or a change in a side signal; inactive = no such curve, though single readings can be large or run the other way; the % refers to the polarisation;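 also: polarization taken with two DNA probes labelled with fluorescein and Texas red; potency is read from the fitted curve at half-maximal effect; % of control where 0% means no effect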
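His-tagged ERG Ets domain (1 uM in the protein solution; 300mM KCl, 50mM Tris-HCl, 1mM EDTA, 1mM DTT, pH 7.5) received compound, then a probe mix of 5 nM fluorescein-DNA and 100nM Texas-615-DNA. Fluorescence polarization was read for both dyes.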
D3 antag: qHTS of D3 Dopamine Receptor Antagonist: qHTS | D(3) dopamine receptor (Homo sapiens), P35462 | D3R cells, DiscoveRx beta-arrestin luminescence, antagonist mode; active compounds read low | max response, negative = inhibition, % | 2.5% of 360,000 active; in the data active = max response below about -50%; inconclusive = no clear call, values can overlap the other calls; also: % is scaled to controls: 0 for no effect and ±100 for the full control effect
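Cells plated overnight at 1500 cells/well, then exposed to library compounds with dopamine controls for 90 minutes at 37 degrees C. DiscoveRx reagent added for 30–60 minutes at room temperature; luminescence read, quantitative HTS format.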
D1 antagonist: Antagonist of Human D 1 Dopamine Receptor: qHTS; D(1A) dopamine receptor (Homo sapiens), P21728; HEK293 TREx D1 cells, calcium flux, dopamine EC80; active compounds read low; activity change, negative = inhibition, % at 10 µM; 3.2% of 360,000 active; AID 504652, 2011; in the data active = activity change below about -30%; also: % is scaled to controls: 0 for no effect and ±100 for the full control effect
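Cells carrying a force-coupled, tetracycline-inducible human D1 receptor report calcium flux. Each well gets a 10 s baseline, compound with 180 s monitoring, then an EC80 dopamine stimulus with a second 180 s kinetic read.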
* marks the source's active call; other numbers are inactive results; ? = inconclusive; / = not tested or not shown; ! = a repeat was not active.

SMILES	DRD3 agonist	D1 agonist	D1 potentiator	ERG-DNA inh	D3 antag	D1 antagonist
CN1C=C(C(F)(F)F)C=C/C1=C(\C#N)c1nnc2n1CCCCC2	0	5	-1	/	21	34
Cc1cc(C)c(S(=O)(=O)NCCc2sc(-c3cccnc3)nc2C)c(C)c1	-10	2	-8	-17%	/	-21
Cc1ccc(NC(=O)Cn2cnc3cc([N+](=O)[O-])ccc3c2=O)c(Cl)c1	-26	38*	-10	-14%	4	-20
CC(NC(=O)C1(C)CC1(Br)Br)C(C)(C)C (stereo unspecified)	1	0	3	-13%	-7	4
O=[N+]([O-])c1ccc(/C=N/NC(=S)Nc2ccccc2F)o1	6	3	-4	-6%	?	-53*
c1ccc2[nH]c(CSc3nc4ccccc4o3)nc2c1	-19	33*	-3	/	22	-3
COc1ccc(Br)cc1S(=O)(=O)N1CCCC1	-10	-2	-10	5%	-5	-36*
CC(C)c1ccc(NS(=O)(=O)c2ccc3[nH]cc(C(=O)NCC4CCCO4)c(=O)c3c2)cc1 (stereo unspecified)	0	15	-1	-1%	/	14
COc1ccc(-c2cc(C3CCN(c4cc(Cl)nc(N)n4)CC3)[nH]n2)cc1	37*	17	-1	-4%	21	2
O=C(Oc1ccccc1N1CCOCC1)c1ccccc1	2	0	-9	-27%	12	-4
CCOc1ccccc1N1CCN(Cc2ccc(OC)c(OC)c2OC)CC1	-39	-1	-1	3%	-141*	-4
COc1ccccc1CCC(=O)Nc1ccc2c(c1)c(=O)n(C)n2Cc1cccc(C(F)(F)F)c1	-7	/	/	/	-17	/
COc1cc(CNn2cnnc2)ccc1OCC(=O)NC(C)(C)C	-11	2	-4	-2%	-13	-79*
C[C@@H](CN1CCC[C@H]1CN1C(N)=NC[C@@H]1Cc1ccccc1)N1C[C@@H](Cc2ccccc2)N(CCc2ccc(Cl)c(Cl)c2)C1=N	-48	/	/	19%	-53*	/
COc1cccc(C(c2nnnn2-c2c(C)cccc2C)N2CCN(C/C=C/c3ccccc3)CC2)c1OC (stereo unspecified)	-24	/	/	/	-121*	/
CC(NC(=O)c1ccc(CS(C)(=O)=O)cc1)c1ccc(-c2ccccc2)cc1 (stereo unspecified)	10	2	2	8%	10	8
COc1ccc(CNC(=O)CCc2c(C)nn(-c3ccc(N4CCCCC4)nn3)c2C)cc1	-5	0	-4	7%	/	-2
COc1ccc2[nH]c(=O)c(C(c3nnnn3C3CCCC3)N3CCN(Cc4ccc5c(c4)OCO5)CC3)cc2c1 (stereo unspecified)	-25	1	-1	-4%	-54*	/
Cc1ccc2nc(-c3ccc(C)c(NC(=O)CSc4ccc(Cl)cc4)c3)oc2c1	7	-1	-4	2%	/	3
CC(C)(C)C(=O)CSc1nc2ncc(Br)cc2[nH]1	-8	-1	-2	-7%	29	-1
COc1ccc(N(C)C(=O)c2cc3c(s2)-c2ccccc2OC3)c(OC)c1	3	2	-9	3%	3	-40*
CC(C)C(c1nnnn1C(C)(C)C)N1CCOCC1 (stereo unspecified)	-4	1	-2	-1%	-61*	-9
CCN1C(=NCC(C)C)N[C@@H](c2cccc(F)c2)C(C(=O)OC)=C1C	0	6	-2	8%	-7	-33*!
O=C(CCC(=O)c1cccs1)NCc1ccncc1	4	1	-4	-2%	4	9
CCCC(=O)N(c1ccc2oc(C)c(C(C)=O)c2c1)S(=O)(=O)c1ccc(C(=O)O)cc1	-12	1	-8	0%	-25	-42*
SMILES	DRD3 agonist	D1 agonist	D1 potentiator	ERG-DNA inh	D3 antag	D1 antagonist
Cc1nc([N+](=O)[O-])c(Sc2nc3ccccc3[nH]2)n1Cc1ccccc1	-5	1	3	-5%	-5	-2
Cn1nc(-c2ccc3c(c2)OCCO3)c2ccccc2c1=O	17	20	-6	-1%	15	-34*
O=C(Cn1ccc2cc(S(=O)(=O)N3CCCCC3)ccc21)NCCc1ccc(Cl)cc1	-10	2	0	2%	/	-3
O=C(Nc1ccccc1)c1ccc(CN2CCC(Cc3ccccc3)CC2)cc1	-13	/	/	-15%	-51*	/
COc1ccc(NC(=O)C(Cc2ccccc2)NS(=O)(=O)c2ccc3c(c2)CCC(=O)N3)c(OC)c1 (stereo unspecified)	-5	1	-3	-10%	/	-3
O=[N+]([O-])c1cc(S(=O)(=O)Nc2ccccc2)ccc1-n1nnc2ccccc21	-24	12	0	-1%	-61*	0
Cc1cccc([C@@H]2[C@@H]3C(=O)N(Cc4ccccc4)C(=O)[C@@H]3[C@]3(C)C(=O)N(c4cccc(Cl)c4)C(=O)N23)c1	-5	3	-5	-2%	-60*	5
CC[C@H](C)[C@H]1CNC(=S)N1CC1CCN(CCC(C)(C)C)CC1	-43	/	/	-1%	-1	/
Cc1cc(C)c(NC(=O)CCCN2CCCC2)c(C)c1	7	2	-3	10%	3	7
CCCCC(=O)Nc1ccc2c(c1)nc(CCN1CCN(c3ccccn3)CC1)n2C	44*	4	-5	5%	-28	-6
CCN(CC(=O)NCc1ccc(F)cc1)C(=O)/C=C/c1cc(OC)ccc1OC	-3	0	-6	3%	-3	-1
CCOc1ccc(-n2c(SCC(=O)N3CCCc4ccccc43)nc3c([nH]c4ccccc43)c2=O)cc1	-9	1	-1	3%	/	-8
O=C(CN1CCN(Cc2ccc(Cl)cc2)C1=O)NCCCN1CCN(c2ccc(F)cc2)CC1	-48	4	-3	-2%	-66*	-10
Cc1nc(SCC(=O)NCc2ccc(F)cc2)c2c(=O)n(C)c(=O)n(C)c2n1	0	17	5	13%	19	23
CCOC(=O)Cc1csc(NC(=S)NC(=O)c2cccc([N+](=O)[O-])c2)n1	-3	6	-5	-12%	-7	-3
CCOc1ccc(Br)cc1S(=O)(=O)Nc1ccc(C(=O)Nc2ccccc2OC)cc1	-22	5	2	24%	-51*	8
CC(=O)N1C=CN(C(C)=O)C(c2cn(C)c3ccccc23)C1c1cn(C)c2ccccc12 (stereo unspecified)	-10	11	-2	0%	10	-6
